Bioassay records (PubChem BioAssay)
A selection: hits, their analogues and other compounds. The true share with any hit is near 8.3%.
FBPA Giardia inh: qHTS Assay for Inhibitors of Fructose-1,6-bisphosphate Aldolase from Giardia Lamblia; purified Giardia FBPA; Potency, µM (titrated, usually from 59.6 µM), inactives show at the top dose activity, negative = inhibition, hits mostly inhibitors; 0.71% of 290,000 active; AID 2451, 2010; further: potency means the concentration at half of the fitted maximal effect; nearly all actives have a fitted effect of over 55% in size
Target sequence (A8B2U2 whole entry, looked up): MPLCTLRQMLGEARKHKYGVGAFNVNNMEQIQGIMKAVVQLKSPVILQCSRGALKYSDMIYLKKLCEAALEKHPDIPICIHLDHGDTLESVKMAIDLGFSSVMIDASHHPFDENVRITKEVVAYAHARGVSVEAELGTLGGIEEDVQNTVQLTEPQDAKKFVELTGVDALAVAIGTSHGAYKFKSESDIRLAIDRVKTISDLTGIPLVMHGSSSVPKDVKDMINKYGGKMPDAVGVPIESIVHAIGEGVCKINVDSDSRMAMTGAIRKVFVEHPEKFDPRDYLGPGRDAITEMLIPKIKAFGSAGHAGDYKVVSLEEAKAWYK
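Giardia FBPA (40 nM reagent) was preincubated 10 min at RT with compound (up to 57.5 uM final), then substrate plus GAPDH/TPI/NAD/arsenate coupling system with diaphorase/resazurin was added; resorufin fluorescence (525/598 nm) was read after 20 min.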
LASV entry inh: qHTS for Inhibitors of binding or entry into cells for Lassa Virus. Lassa virus pseudotype entry inhibition, cell reporter. Potency, µM (top dose mostly 37.9 µM), for inactives: at the top dose activity change, negative = inhibition, usual class: inhibitors. 1.2% of 300,000 active; calls by dose curve; tested in HEK293 cells; further: potency means the concentration at half of the fitted maximal effect; nearly all actives have a fitted effect of over 50% in size
FMDV antiviral: High Throughput Screening for Foot and Mouth Disease Virus Antivirals; FMDV antiviral cell-based qHTS; Potency, µM (doses to about 57.9 µM), inactives show top-dose activity change, negative = inhibition, usual class: inhibitors; 1.2% of 410,000 active; AID 1159524, 2015; calls by dose curve; tested in HEK293T cells; further: read-out not given here; potency means the concentration at half of the fitted maximal effect; nearly all actives have a fitted effect of over 45% in size
HCMV antiviral: qHTS Assay for inhibitors of the human cytomegalovirus (HCMV); HFF cells, HCMV-luciferase reporter, 72 h; stronger effect = lower value; activity change, negative = inhibition, % at 57.5 µM; 4.5% of 410,000 active; in the data active means activity change below about -60%; inconclusive means no clear call, values can overlap the other calls; inactive means above about -39%
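HFF cells seeded 16 h at 37C, treated with compounds, infected with luciferase-reporter HCMV at MOI 1 PFU/cell; luciferase read at 72 h post infection, normalized to buffer-only and Salinomycin controls.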
HCV inh: qHTS Assay for Inhibitors of Hepatitis C Virus (HCV) | Huh7.5.1 HCVcc-Cre infection, luciferase reporter, 44 h | AID 651820, 2012 | 3.4% of 340,000 active | Potency, µM (series often up to 41.8 µM), for the others: at the top dose activity change, negative = inhibition, most hits filed as inhibitors; further: potency means the concentration at half of the fitted maximal effect
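Cells seeded at 1,000/well and cultured 4 h, then compounds added followed by HCVcc-Cre virus (~0.5 moi). After 44 h further culture, luciferase substrate was added, plates held 15 min at room temperature, and luminescence read for 15 sec.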
Marburg entry inh: qHTS for inhibitors of binding or entry into cells for Marburg Virus; Potency, µM (highest dose often 37.8 µM), inactives show at the top dose activity change, negative = inhibition, hits mostly inhibitors; 1.8% of 300,000 active; AID 540276, 2011; Marburg virus pseudotyped entry inhibition, cell reporter; calls by dose curve; tested in HEK293 cells; further: potency means the concentration at half of the fitted maximal effect
An asterisk follows results filed as active; ? = inconclusive; nt = not tested or not shown; ! = repeats disagree; [ ] = dose if it differs, or a comment. Unless noted, the call rests on the fitted dose curve; in most records, active means well fitted curve in the direction sought with a large enough effect; inconclusive means small, poorly fitted or top-dose-only effect, or another doubt; inactive means no such curve, though single readings can be large; an effect the other way counts as inactive or inconclusive. On the % scale 0 is the no-effect control and ±100 the full control effect.

SMILES	FBPA Giardia inh	LASV entry inh	FMDV antiviral	HCMV antiviral	HCV inh	Marburg entry inh
COc1cc(C(CC2=C(c3ccccc3)Cc3ccccc32)NC(=O)C(F)(F)F)cc(OC)c1OC (centres undefined)	nt	nt	nt	nt	nt	8%[14.2 µM]
COc1cc(N)c(Cc2nccc3cc(OC)c(OC)cc23)cc1OC	?	?	-26%	2	-19%	-15%[46.1 µM]
CN(C(=O)CCCN1C(=O)c2cccc3cccc(c23)C1=O)c1ccccc1	-13%	-11%	?	-62*	?	-9%[46.1 µM]
Cc1cc(S(=O)(=O)NCc2nc(N3CCCC3)c3cc(Cl)ccc3n2)c(C)s1	nt	nt	-10%	nt	nt	nt
Nc1cc2ccncc2c2ccccc12	?	nt	-21%	-96*	-25%	nt
CCC1CCc2sc(C(=O)NCc3ccccn3)cc2C1 (centres undefined)	nt	9%[46.1 µM]	26%	17	-9%	?
Oc1ccc2c(c1)[C@H]1CCC[C@]1(N1CCOCC1)O2	nt	nt	nt	nt	nt	22%
Cn1c(N)c(C(=O)Nc2ccc(-c3ccccc3)cc2)sc1=S	?	nt	?	-76*	?	nt
O=C(Nc1cccc(S(=O)(=O)NC2=NCCC2)c1)c1ccc(C(F)(F)F)cc1	nt	0%	-24%	-60*	?	-15%
COCC1CCCN(Cc2ccc3c(c2)CN(C(=O)c2ccc(-n4cccn4)cc2)CCO3)C1 (centres undefined)	nt	nt	-5%	nt	nt	nt
COC1=CC(=O)[C@]2(C=C1OC)OC[C@@H]1Oc3c(ccc4c3C=CC(C)(C)O4)C(=O)[C@@H]12	nt	nt	16µM*	-93*	-28%	nt
CCC(=O)N1CCCc2cc(S(=O)(=O)N3CCC(C(=O)Nc4ccc(F)c(F)c4)CC3)ccc21	nt	5%[46.1 µM]	?	-30	nt	nt
Cc1ncc2c(c1CNC(=O)c1ccccc1F)CCN(C(=O)c1csc(-c3cccs3)n1)C2	nt	nt	-8%	nt	nt	nt
Cc1onc(-c2ccccc2)c1CNS(=O)(=O)c1cccc(Br)c1	-6%	-10%	19%	-73*	-6%	?
CC(C)(C)n1nnnc1C(c1cc2ccccc2o1)N(Cc1ccccc1)Cc1ccccc1 (centres undefined)	nt	nt	?	-87*	nt	nt
COc1ccc(CCn2c(NCc3ccco3)nc3c2c(=O)[nH]c(=O)n3C)cc1	-5%	-24%	-5%	-1	4%	3%
CCN(CC)CCC(=O)Nc1ccc2c(c1)N(C(=O)CN(CC)CC)c1ccccc1CC2	-19%	?	-17%	-10	?	6.3µM*
COc1cc(Cl)ccc1NC(=S)N(CCCN1CCOCC1)Cc1cn(C)c2ccccc12	?	?	11%	-92*	?	?
Nc1nnc(SCC(=O)Nc2sc3c(c2C(=O)c2ccccc2)CCCC3)s1	?	6%	?	-17	?	?
CN(C)C(=O)c1ccc(-c2ccc3ncnc(NC4CCNCC4)c3c2)cc1	2%	nt	3%	nt	nt	nt
Cc1ccsc1CCN1C(=O)N(c2ccccc2)C(=O)C1CC(=O)Nc1ccc(Cl)cc1 (centres undefined)	nt	-29%[46.1 µM]	13%	2	nt	?
COc1ccc(NC(=O)/C=C/c2ccc(S(=O)(=O)N3CCOCC3)cc2)cc1	nt	nt	1%	-19	-4%	nt
COc1ccc(OCc2nc(C#N)c(NCc3ccccc3Cl)o2)cc1	nt	-24%[46.1 µM]	-16%	-31	nt	5%[46.1 µM]
C=CCn1c(SCC(=O)NC(N)=O)nnc1-c1cc2c(s1)CCC(CC)C2 (centres undefined)	0%	-28%	-4%	-15	7%	20%
NC(=S)NCCCC(N)C(=O)O (centres undefined)	-2%	nt	nt	nt	nt	?
SMILES	FBPA Giardia inh	LASV entry inh	FMDV antiviral	HCMV antiviral	HCV inh	Marburg entry inh
Cc1cc(/C=C(\C#N)C(N)=O)c(C)n1-c1ccc(N2CCOCC2)c([N+](=O)[O-])c1	5%	-23%	?	-75*	?	?
Nc1cc2c(cc1Cl)-c1ccc([N+](=O)[O-])cc1C2=NO	nt	1%	-6%	?	5.6µM*	?
COc1ccc(NC(=O)CN2CCN(Cc3ccc(F)cc3)S2(=O)=O)cc1Cl	nt	-12%[46.1 µM]	-24%	-13	nt	nt
COc1ccc(S[C@]2(c3nc(C)no3)CC(=O)N(C(=O)CCc3ccccc3)[C@@H]2c2ccc(OC)cc2)cc1	nt	nt	nt	1	nt	nt
CC(NC(=O)CSc1nc2ccccc2n1C)c1ccccc1 (centres undefined)	-8%	-19%[46.1 µM]	11%	-2	-15%	?
COc1ccc(NC(=S)NC(NC(=O)c2cccc3ccccc23)C(Cl)(Cl)Cl)c([N+](=O)[O-])c1 (centres undefined)	-9%	-14%	nt	-17	10µM*	?
Cc1sc2nc(C3CC3)nc(SCC(=O)N3CCc4ccccc4C3)c2c1C	-3%	-15%	-10%	-20	?	?
CC1CCCCN1CCNC(=O)c1ccc2c(c1)N(Cc1cccc(Cl)c1)C(=O)c1ccccc1S2=O (centres undefined)	2%	?	0%	-35	?	?
COc1ccc(CNC(=O)c2ccc3ccccc3n2)cc1OC	19%	?	?	?	10µM*	?
Cn1cccc1C(=O)N1CCC2(CC1)CCN(c1ccccn1)CC2	-7%	nt	?	nt	nt	nt
O=c1c(-c2cc(O)c(O)c(O)c2)coc2cc(O)c(O)c(O)c12	5µM*	nt	-13%	nt	nt	nt
Cc1nc(NC(=O)/C=C/c2ccccc2)n[nH]1	8%	?	?	-96*	?	?
Oc1cccc(C2c3[nH]c4ccccc4c3CCN2Cc2ccc3c(c2)CCO3)c1 (centres undefined)	-12%	?	-26%	-21	-12%	3.2µM*
Cc1ccc(-c2nnc(SCC(=O)N/N=C/c3ccc(C)s3)n2-c2ccccc2)cc1	5%	16µM*	0%	-35	-16%	?
Cn1c(=O)n(C)c2cc([N+](=O)[O-])c(N3CCN(C(=O)c4cccc(Cl)c4)CC3)cc21	-1%	?	35µM*	?	?	?
CC(C)(C)c1ccc(C(=O)NCCC(=O)NCc2ccc(F)cc2)cc1	nt	nt	-24%	-82*	nt	nt
Cc1cc(-c2ccc(S(=O)(=O)N3CCN(c4ccc(Cl)cc4)CC3)s2)on1	nt	2%[46.1 µM]	-21%	0	nt	nt
